Measured values published in PubChem BioAssay (NCATS).
“And” between values parts separate entries of the source, which are not always exact repeats. Equal values may be shown once. Inconclusive results are not listed. The source made the active and inactive calls. Unless noted, calls come from the whole dose curve; as a rule, active = well fitted curve in the direction sought with a large enough effect; inconclusive = small, poorly fitted or top-dose-only effect, or another doubt; inactive = no such curve, though single readings can be large; an effect the other way counts as inactive or inconclusive.

Assays:
[1] = qHTS for inhibitors of adenylyl cyclases using a fission yeast platform: a pilot screen against the NCATS LOPAC library (AID 1347410)
Outline: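 Fission yeast qHTS: CHP2027 cells (AC9-GNAS-PDE4D2, fbp1-GFP), 5x10^6 cells/mL working density, EMM + His/Lys/Ura; LOPAC at up to 57 µM final; 18 h dark, 30C; GFP by laser cytometry. DPI positive control, DMSO vehicle.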

[2] = molecular target: Protein phosphatase 1D (Homo sapiens) (UniProt O15297); assay: RapidFire Mass Spectrometry qHTS Assay for Modulators of WT P53-Induced Phosphatase 1 (WIP1) (AID 1347424);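 note: amount of dephosphorylated VEPPL-S-QETFS peptide product formed by WIP1; series mostly up to about 63 µM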
Chain of Protein phosphatase 1D (Homo sapiens) (O15297 whole entry, looked up): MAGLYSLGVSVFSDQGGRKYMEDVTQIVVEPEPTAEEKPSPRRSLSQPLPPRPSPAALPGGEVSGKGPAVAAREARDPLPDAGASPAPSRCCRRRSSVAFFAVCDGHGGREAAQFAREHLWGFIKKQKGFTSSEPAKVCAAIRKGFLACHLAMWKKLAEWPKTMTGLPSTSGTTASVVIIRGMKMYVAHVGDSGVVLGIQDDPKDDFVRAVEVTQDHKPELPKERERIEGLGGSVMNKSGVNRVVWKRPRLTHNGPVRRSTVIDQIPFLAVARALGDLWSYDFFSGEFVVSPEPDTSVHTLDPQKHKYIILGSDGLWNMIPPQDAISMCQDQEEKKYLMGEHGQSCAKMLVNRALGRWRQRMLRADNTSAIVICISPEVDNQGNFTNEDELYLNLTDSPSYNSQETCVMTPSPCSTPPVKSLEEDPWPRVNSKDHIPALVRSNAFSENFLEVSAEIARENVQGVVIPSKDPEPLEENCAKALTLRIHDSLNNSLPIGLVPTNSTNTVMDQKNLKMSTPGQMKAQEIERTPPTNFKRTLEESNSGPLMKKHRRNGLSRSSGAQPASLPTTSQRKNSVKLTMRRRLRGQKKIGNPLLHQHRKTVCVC
Outline: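 RapidFire mass spectrometry measured dephosphorylated peptide after 5 min room-temperature reaction of 2 uM VEPPL-pS-QETFS with 10 nM WIP1 (50 mM Tris-HCl pH 7.5, 30 mM MgCl2, 0.1 mM EGTA, BSA), following 1 hr compound preincubation; 1 uM isotope-labelled product standard.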

[3] = molecular target: Protein phosphatase 1D (Homo sapiens) (UniProt O15297); assay: Rhodamine-PBP qHTS Assay for Modulators of WT P53-Induced Phosphatase 1 (WIP1) (AID 1347425)
Outline: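 WIP1 (5 nM final) was preincubated with compound for 1 hour at room temperature. It then dephosphorylated 10 uM VEPPL-pS-QETFS peptide in Tris-HCl pH 7.5 with 30 mM MgCl2. Released Pi was detected by 10 uM Rh-PBP fluorescence (ex 525/em 598 nm) read at 1-min intervals for 11 min, as delta f1 - f0.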

[4] = Primary qHTS for inhibitors of La Crosse Virus (LACV) - induced cell death in SH-SY5Y cells (AID 1508616);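 note: top concentration of the series differs between compounds; higher means more rescue of cells from virus-induced death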
Outline: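 Screening measures cell viability in LACV-infected SH-SY5Y cultures. Compound was added before virus (0.01 MOI), and ATP was detected by luminescence 6 days later.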

[5] = molecular target: Calcium and integrin-binding protein 1 (Homo sapiens) (UniProt Q99828); assay: Validation qHTS for Identification of Calcium Integrin Binding protein 1 (CIB1) Competitor (AID 1508618)
Chain of Calcium and integrin-binding protein 1 (Homo sapiens) (Q99828 whole entry, looked up): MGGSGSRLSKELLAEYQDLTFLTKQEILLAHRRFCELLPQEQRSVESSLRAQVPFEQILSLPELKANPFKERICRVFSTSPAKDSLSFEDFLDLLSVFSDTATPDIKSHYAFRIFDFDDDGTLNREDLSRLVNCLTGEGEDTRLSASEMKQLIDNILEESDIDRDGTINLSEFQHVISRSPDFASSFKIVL
Outline: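 Fluorescence polarization with 1 uM CIB1-GST and 100 nM FITC-alphaIIb peptide in HEPES pH 7.4, NaCl, 5 mM CaCl2, Tween20. Compounds at up to 114 uM final, preincubated with protein 15 min; read after 15 min more at RT.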

[6] = molecular target: Calcium and integrin-binding protein 1 (Homo sapiens) (UniProt Q99828); assay: Primary qHTS for Identification of Calcium Integrin Binding Protein 1 (CIB1) Competitor (AID 1508620);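 note: GST tagged CIB1 binding a fluorescein labelled alphaIIb integrin peptide tracer; top concentration of the series differs between compounds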
Outline: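 CIB1-GST (1 uM final) and compound incubated 15 min at room temperature before adding FITC-alphaIIb peptide tracer (100 nM final). Competition for binding read by fluorescence polarization (ex 480, em 540) after another 15 min at room temperature.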

[7] = Primary qHTS for small molecule stabilizers of the endoplasmic reticulum resident proteome: Secreted ER Calcium Modulated Protein (SERCaMP) assay (AID 1508630)
Outline: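 The SH-SY5Y reporter protocol was run at 3 concentrations up to 38.3 uM (primary) or 11 concentrations (follow-up): 16 h compound, 100 nM thapsigargin for 4 h, then extracellular luciferase luminescence.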

[8] = A High-Content qHTS Against Drug Library for the Identification of Small Molecules that Inhibit DYT1 Early Onset Primary Dystonia-Associated Cell Pathology (AID 1645839; calls by dose curve; note: potency is the fitted concentration of half-maximal effect)
Outline: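 High-content imaging quantified EGFP-TorsinA mislocalization in HEK293-derived cells inducibly expressing DYT1 mutant torsinA, after 48 h exposure to compound given together with tetracycline induction. Cell count served as a toxicity channel alongside %pathology.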

[9] = molecular target: Cytochrome P450 2D6 (Homo sapiens) (UniProt P10635); assay: Cytochrome P450 family 2 subfamily D member 6 (CYP2D6) small molecule antagonists: luciferase biochemical (cell-free) qHTS assay (AID 1645840; active = well fitted curve in the direction sought with a large enough effect in the repeat runs; an effect the other way counts as inactive or inconclusive; note: nearly all actives have a fitted effect of over 55% in size; note: potency is the fitted concentration of half-maximal effect)
Chain of Cytochrome P450 2D6 (Homo sapiens) (P10635 whole entry, looked up): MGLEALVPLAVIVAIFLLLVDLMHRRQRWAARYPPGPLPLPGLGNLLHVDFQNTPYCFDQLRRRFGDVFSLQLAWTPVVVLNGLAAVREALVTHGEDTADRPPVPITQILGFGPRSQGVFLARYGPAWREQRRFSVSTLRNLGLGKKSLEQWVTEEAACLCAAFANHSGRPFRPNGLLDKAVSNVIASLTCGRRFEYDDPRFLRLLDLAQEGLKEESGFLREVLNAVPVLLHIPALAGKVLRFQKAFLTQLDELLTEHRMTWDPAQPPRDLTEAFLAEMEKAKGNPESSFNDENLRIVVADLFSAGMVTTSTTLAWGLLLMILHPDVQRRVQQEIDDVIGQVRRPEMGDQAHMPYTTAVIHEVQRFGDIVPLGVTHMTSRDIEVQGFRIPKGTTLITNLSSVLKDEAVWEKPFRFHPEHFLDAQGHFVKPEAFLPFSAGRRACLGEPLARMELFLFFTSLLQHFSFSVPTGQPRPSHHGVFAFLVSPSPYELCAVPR
Outline: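 P450-Glo CYP2D6 system: proluciferin substrate converted by enzyme to luciferin, read by luminescence proportional to activity. Enzyme-substrate mix with compound 10 min at room temperature, then NADPH regeneration 1 h before detection reagent.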

[10] = molecular target: Cytochrome P450 2C9 (Homo sapiens) (UniProt P11712); assay: Cytochrome P450 family 2 subfamily C member 9 (CYP2C9) small molecule antagonists: luciferase biochemical (cell-free) qHTS assay (AID 1645842; active = well fitted curve in the direction sought with a large enough effect in the repeat runs; an effect the other way counts as inactive or inconclusive; note: nearly all actives have a fitted effect of over 55% in size; note: potency is the fitted concentration of half-maximal effect)
Chain of Cytochrome P450 2C9 (Homo sapiens) (P11712 whole entry, looked up): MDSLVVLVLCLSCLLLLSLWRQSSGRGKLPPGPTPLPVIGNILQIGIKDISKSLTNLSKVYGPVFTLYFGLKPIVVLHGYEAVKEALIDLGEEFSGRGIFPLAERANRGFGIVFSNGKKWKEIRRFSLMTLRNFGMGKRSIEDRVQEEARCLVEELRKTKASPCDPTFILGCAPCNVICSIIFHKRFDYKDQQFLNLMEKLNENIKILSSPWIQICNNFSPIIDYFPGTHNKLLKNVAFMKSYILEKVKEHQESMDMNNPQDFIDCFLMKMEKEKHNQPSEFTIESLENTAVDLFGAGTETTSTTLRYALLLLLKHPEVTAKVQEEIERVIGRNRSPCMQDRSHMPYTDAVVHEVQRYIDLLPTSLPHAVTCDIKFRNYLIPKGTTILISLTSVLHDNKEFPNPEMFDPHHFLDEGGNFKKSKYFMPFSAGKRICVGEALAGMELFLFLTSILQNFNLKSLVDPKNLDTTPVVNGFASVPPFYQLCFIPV
Outline: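 P450-Glo CYP2C9 system: proluciferin substrate with enzyme in mix containing 0.4% BSA, 10 min at room temperature, then NADPH regeneration solution added and incubated 1 h at 37C. Detection reagent stopped reaction; luminescence read after 20 min as RLU.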

Papain (Carica papaya) = Papain (Carica papaya) (UniProt P00784); assay: Primary qHTS assay for inhibitors of the protease papain (AID 1645873);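 note: papain turnover of Z-FR-AMC read as the AMC fluorescence gain over 10 min; series mostly up to about 50 µM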
Chain of Papain (Carica papaya) (P00784 whole entry, looked up, the tested form may be a part): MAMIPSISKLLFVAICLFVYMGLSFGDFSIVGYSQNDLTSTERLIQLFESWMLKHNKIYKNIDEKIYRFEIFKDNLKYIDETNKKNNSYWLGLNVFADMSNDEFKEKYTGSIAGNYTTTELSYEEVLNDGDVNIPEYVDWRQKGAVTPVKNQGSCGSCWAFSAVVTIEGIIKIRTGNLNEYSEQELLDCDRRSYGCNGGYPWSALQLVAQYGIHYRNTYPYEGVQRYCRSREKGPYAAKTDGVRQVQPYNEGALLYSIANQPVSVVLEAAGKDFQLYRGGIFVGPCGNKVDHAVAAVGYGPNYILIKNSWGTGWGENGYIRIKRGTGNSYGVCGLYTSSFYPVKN

[11] = Primary qHTS for inhibitors of nuclear receptor binding SET domain protein 2 (NSD2) in an isogenic RCH-ACV NSD2 p.E1099K mutant (9B) (AID 1645876); note: nearly all actives have a fitted effect of over 70% in size; note: potency is the fitted concentration of half-maximal effect
[12] = Primary qHTS for inhibitors of nuclear receptor binding SET domain protein 2 (NSD2) in an RCH-ACV wild type WT cells (2C) (AID 1645877); note: nearly all actives have a fitted effect of over 70% in size; note: potency is the fitted concentration of half-maximal effect
[13] = qHTS to identify inhibitors of the type 1 interferon - major histocompatibility complex class I in skeletal muscle: primary screen against the NCATS Mechanism Interrogation Plate v5.0 (MIPE) Libary (AID 1347411); note: nearly all actives have a fitted effect of over 65% in size; note: potency is the fitted concentration of half-maximal effect
Outline: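 IFN-beta-driven (4 ng/ml) HLA-B-HiBit expression in CRISPR-tagged C25cl48 myoblasts; compounds 11-pt, 1:3, max 46 uM, 24 hr exposure; lytic NanoLuc complementation luminescence.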

[14] = molecular target: Single-stranded DNA cytosine deaminase (Homo sapiens) (UniProt Q9GZX7); assay: Validation qHTS assay for inhibitors of Activation Induced Cytidine Deaminase (AID): AID signal (AID 1347429)
Chain of Single-stranded DNA cytosine deaminase (Homo sapiens) (Q9GZX7 whole entry, looked up): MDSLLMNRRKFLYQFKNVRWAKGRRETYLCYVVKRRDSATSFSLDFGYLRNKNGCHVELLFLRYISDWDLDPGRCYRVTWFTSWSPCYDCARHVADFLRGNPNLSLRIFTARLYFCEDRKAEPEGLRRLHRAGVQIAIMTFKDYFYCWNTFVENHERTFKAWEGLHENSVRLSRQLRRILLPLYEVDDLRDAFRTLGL
Outline: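 Compounds (up to 114 uM final) are tested against AID plus UDG using DJC20/DJC23 FRET substrate. Reactions incubate 4 hr at room temperature, receive NaOH for 30 min, and are read at Ex 540/Em 590 nm.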

[15] = Confirmatory qHTS for small molecule stabilizers of the endoplasmic reticulum resident proteome: Secreted ER Calcium Modulated Protein (SERCaMP) assay (AID 1508628); note: potency is the fitted concentration of half-maximal effect; nearly all actives have a fitted effect of over 40% in size
Outline: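 GLuc-SERCaMP-expressing SH-SY5Y cells, pretreated 16 h with compound, are challenged with thapsigargin to empty ER calcium stores; after 4 h, coelenterazine is added directly to the medium and luminescence is imaged.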

[16] = molecular target: N-terminal Xaa-Pro-Lys N-methyltransferase 1 (Homo sapiens) (UniProt Q9BV86); assay: Confirmatory qHTS for Inhibitors of N-terminal methyltransferase 1 (NTMT1): MTaseGlo Assay (AID 1645874); note: potency is the fitted concentration of half-maximal effect; nearly all actives have a fitted effect of over 65% in size
Chain of N-terminal Xaa-Pro-Lys N-methyltransferase 1 (Homo sapiens) (Q9BV86 whole entry, looked up): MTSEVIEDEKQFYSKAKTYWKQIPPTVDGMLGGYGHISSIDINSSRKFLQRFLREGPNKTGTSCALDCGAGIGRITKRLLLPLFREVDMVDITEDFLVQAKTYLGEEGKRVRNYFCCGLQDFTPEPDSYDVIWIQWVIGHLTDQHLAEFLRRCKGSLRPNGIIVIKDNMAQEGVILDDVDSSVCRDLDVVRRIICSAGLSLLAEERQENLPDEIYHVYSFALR
Outline: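 Inhibition was derived from luminescence after SAH-to-ATP conversion, scaled between no-enzyme and DMSO wells, then fitted by 4-parameter Hill. Conditions: 125 nM NTMT1, 100 uM SAM, 1 uM SPKRIA, 30 min RT.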

[17] = molecular target: Calcium and integrin-binding protein 1 (Homo sapiens) (UniProt Q99828); assay: Confirmatory qHTS for Identification of Calcium Integrin Binding Protein 1 (CIB1) Competitor (AID 1508617); note: potency is the fitted concentration of half-maximal effect; nearly all actives have a fitted effect of over 65% in size
Outline: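 FP competition: CIB1-GST (1 uM final) in 5 mM HEPES pH 7.4, 125 mM NaCl, 5 mM CaCl2, 0.01% Tween20 preincubated 15 min RT with compounds (up to 114 uM), then FITC-alphaIIb peptide (100 nM), 15 min RT; Ex 480/Em 540.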

Measured: Potency

NNc1nncc2ccccc12
not listed: [13] | [14] | [15] | [16] | [17]
inactive: all other assays above

Cc1cc(O)c2c(c1)C(=O)c1cc(O)cc(O)c1C2=O
inactive: [1] | [13] | [14] | [4] | [6] | Papain (Carica papaya) | [11] | [12]
active: [15] 14.1 µM | [16] 30.8 µM

O=C1NC(=O)C(c2ccccc2[N+](=O)[O-])=C1Nc1ccc(O)c(Cl)c1
active: [11] 13.2 µM | [12] 18.6 µM
inactive: [1] | [14] | [4] | [6] | [7]

CC1(C)C(=O)N(CCN2CCC(C(=O)c3ccc(F)cc3)CC2)c2ccccc21
inactive: [1] | [14] | [4] | [5] | Papain (Carica papaya)

Nc1nc(N)c(N=O)c(OCC2CCCCC2)n1
inactive: [1] | [13] | [14] | [4] | [5] | [6] | [9] | [10]
active: [11] 7.31 µM and 4.68 µM | [12] 6.51 µM

CNC[C@H](O)c1ccc(O)c(O)c1
not listed: [6] | [9] | [12] | [15] | [16] | [17]
inactive: all other assays above

Cc1cccc(CN2CCN(C(c3ccccc3)c3ccc(Cl)cc3)CC2)c1 (stereo not drawn)
active: [9] 2.45 µM | [10] 11 µM
inactive: [13] | [2] | [3] | [4] | [6] | [7] | [11]

Cc1nc(-c2ccc(OCC(C)C)c(C#N)c2)sc1C(=O)O
inactive: [13] | [2] | [3] | [4] | [6] | [7] | [9] | [11] | [12]

COc1cc(Nc2c(C#N)cnc3cc(OCCCN4CCN(C)CC4)c(OC)cc23)c(Cl)cc1Cl
inactive: [2] | [3] | [4] | [6] | [7] | [9] | [10]
active: [13] 7.39 µM | [17] 44.7 µM | [8] 10 µM | [16] 15.8 µM | [11] 596 nM and 1.63 µM and 1.32 µM | [12] 531 nM and 1.63 µM and 1.48 µM

COC1=C(OC)C(=O)C(CCCCCCCCCCO)=C(C)C1=O
inactive: [13] | [2] | [3] | [4] | [6] | [7]
active: [9] 3.89 µM | [10] 7.76 µM | [11] 11.9 µM and 18.6 µM | [12] 9.44 µM and 18.6 µM
